The structures appear in SMILES notation. Among all 300,000 compounds or so, about 660 (0.22%) were called active. The sample holds actives, similar compounds and a random draw of the others, so the mix is not that of the screen.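 The calls were made as follows: active = mean replicate score, as percent of positive control, at or above 50; inconclusive = mean below 50 but at least one replicate at or above 50; inactive = mean and every replicate below 50.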

The test in a line: blockers of SFLLRN-triggered platelet ATP release – cell-based, MLPCN, human platelets, primary screen (AID 1663). The following applies: human platelet-rich plasma, SFLLRN dense granule ATP release, luminescence; active compounds read high;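 compounds screened at 7.5 µM in platelet-rich plasma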.
For the compound `NS(=O)(=O)c1ccc2nc(NC(=O)C3=COCCO3)sc2c1`, the inhibition (usually the change of the read-out against control, counted positive when it falls) was -2.24% (inactive). As for `COc1ccccc1NC(=O)Nc1nnc(Cc2ccc(F)cc2)s1`, the figure is 1.62% (inactive); as for `CC(NC(=O)c1ccccc1C(=O)O)c1ccc(-n2ccnc2)cc1` (stereo not given), 13.8% (inactive); as for `CCOc1ccc(CCNC(=O)COC(=O)C2CCN(c3ccc(C(F)(F)F)cn3)CC2)cc1OCC`, -1.24% (inactive).

For the compound `Cc1ccc(S(=O)(=O)c2nc(NCCCn3ccnc3)sc2Cl)cc1`, the inhibition is -1.94% (inactive). The same measure for `O=C(CN(C(=O)c1nsc(Cl)c1Cl)c1cccc(F)c1)NC1CCCC1`: -4.29% (inactive); for `Cc1ccc(C)c(OCCC(=O)OCC(=O)N2CCN(c3ccccc3)CC2)c1`: -18.4% (inactive). As to `CCN(CC(=O)Nc1ccc(C)c(S(=O)(=O)N(C)C)c1)Cc1ccccc1`, the inhibition was 2.21% (inactive). On to `Cc1cnc(NC(=O)c2ccccn2)s1`, for which the inhibition is 52.7% (active).

Turning to `Cc1ccc(N=Cc2c(O)n(-c3nccs3)c(=O)c3ccccc23)c(C)c1`, the inhibition was -7.35% (inactive).

On to `CSCCC(NC(=O)COc1ccccc1)C(=O)OCCOc1ccc(F)cc1` (stereo not given), for which the inhibition is -11.3% (inactive). `O=C(CCN1CCc2ccccc2C(O)(c2ccccc2)C1)c1ccc2c(c1)OCCO2` (stereo not given): the inhibition is -76.9% (inactive).

As to `CCC1CCCCN1C(=S)Nc1ccc(S(=O)(=O)Nc2ncccn2)cc1` (stereo not given), the inhibition is -1.83% (inactive). The same measure for `OC(c1nc2ccccc2[nH]1)C(O)C(O)C(O)c1nc2ccccc2[nH]1` (stereo not given): -3.4% (inactive). For `CC(=O)Nc1ccc(CN2CCC(Oc3ccc(C(=O)N4CCCC4)cc3)CC2)cc1`, the inhibition was -7.89% (inactive). As to `CCCCc1ccc(S(N)(=O)=O)cc1`, the inhibition is 5.59% (inactive). For the compound `COC(=O)c1c(NC(=O)CN2C(=O)NC(CCc3ccccc3)C2=O)sc2c1CCCCC2` (stereo not given), the inhibition was -0.263% (inactive).

Consider `CN1CCN(c2ccc(NC(=O)c3ccccc3)cc2)CC1`, for which the inhibition is 28.5% (inactive). As for `COc1ccccc1C(=O)COC(=O)CNS(=O)(=O)c1ccc(NC(C)=O)cc1`, the figure is 6.24% (inactive); as for `COc1ccc(Cc2nnc(NC(=O)c3ccc(OC)cc3OC)s2)cc1`, -12.4% (inactive); as for `O=C(Cc1cccs1)Nc1nnc(SCc2ccc(F)cc2)s1`, -6.18% (inactive).

`Cc1ccnc(NC(=O)CNC(=O)c2ccccc2)c1`: the inhibition is -2.51% (inactive). Turning to `CCOC(CNC(=O)C(=O)NCC(c1ccco1)N1CCN(c2ccc(OC)cc2)CC1)OCC` (stereo not given), the inhibition was -9.05% (inactive).

As to `CCN(CC)C(=O)Oc1ccc(Br)cc1C(=O)Nc1ccc(F)c(Cl)c1`, the inhibition is -3.91% (inactive). With `CC[n+]1cc(C)ccc1/C=C/c1ccc(N(C)C)cc1`, the inhibition is 9.22% (inactive). As for `COc1ccc(C(=O)NC2CC2)cc1OC1CCN(C/C=C/c2ccccc2)CC1`, the inhibition was -4.81% (inactive).

`O=S(=O)(c1ccccc1)N1CCc2ccccc21`: the inhibition was 2.42% (inactive). Regarding `Cc1cccc(Cn2c(N3CCN(c4ccccc4)CC3)nc3c2c(=O)n(C)c(=O)n3C)c1`, the inhibition is 1.96% (inactive). As for `Cc1nc(CC(=O)NNS(=O)(=O)c2ccc(F)c(Cl)c2)cs1`, the inhibition is 12.2% (inactive). As for `Cc1sc2ncn(CC(=O)NCCCC(=O)N(C)Cc3ccccc3)c(=O)c2c1C`, the figure is 10.8% (inactive). Regarding `CCCCC(=O)Nc1ccccc1N1CCN(c2ccc(F)cc2)CC1`, the inhibition is 2.05% (inactive). The same measure for `CN(C)NC(=O)C(NC(=O)c1ccc(N)cc1)C12CC3CC(CC(C3)C1)C2` (stereo not given): -0.607% (inactive). On to `C/C(=N\N=C(N)N)c1ccc(Cl)cc1`, for which the inhibition was -7.88% (inactive). The same measure for `C=CCn1c(C)cc(C(=O)CN2C(=O)c3ccccc3C2=O)c1C`: 6.9% (inactive); for `CC1CCCCN1S(=O)(=O)c1ccc(C(=O)Nc2nnc(-c3cccs3)o2)cc1` (stereo not given): -0.561% (inactive); for `COc1ccc(NC(=O)/C(Cl)=C(/Cl)S(=O)Cc2ccc(C)cc2)cn1` (stereo not given): 59% (active).

On to `O=C(Nc1ccn(Cc2ccccc2)n1)c1cccc(F)c1`, for which the inhibition was 7.39% (inactive).

Regarding `Cc1ccc(NS(=O)(=O)c2ccc(C(=O)NCCCN3CCOCC3)cc2)cc1`, the inhibition was -3.44% (inactive).

For `Cc1c(C#N)c(NC(=O)c2ccccc2)n(Cc2ccccc2)c1C`, the inhibition is -12.1% (inactive).

`Cc1c(C(=O)NCCN2CCOCC2)sc2nc(-c3ccc(F)cc3)cn12`: the inhibition was 10.4% (inactive). As for `Cc1ccc(-c2nc3ccccc3[nH]2)cc1N`, the figure is 17.1% (inactive); as for `CCN(CC)S(=O)(=O)c1ccc(-c2cn3ccc(C)cc3n2)cc1`, 5.08% (inactive). `Cc1ccc(NC(=O)CSCC(=O)Nc2sccc2C#N)cc1`: the inhibition was -1.59% (inactive).

For the compound `O=C1[C@@H]2C(c3cccnc3)=NO[C@@H]2C(=O)N1c1ccc(Cl)cc1Cl`, the inhibition was 3.23% (inactive).

`CN(CCO)c1ccc(/C=N/Nc2nncc3ccccc23)cc1`: the inhibition was 76.1% (active). As for `Brc1ccc(C2CC(c3ccccc3)=Nc3ccccc3N2)cc1` (stereo not given), the inhibition is 7.02% (inactive). In the case of `Cc1nc(N)c(Br)c(C)c1Br`, the inhibition was -11.2% (inactive).

Take `CCOC(=O)c1cc2cc3ccccc3cc2oc1=O`: the inhibition was 8.56% (inactive). The same measure for `COc1ccc(C(C)=O)cc1CN1C(=O)NC2(CCCCC2C)C1=O` (stereo not given): -14.5% (inactive).

In the case of `COc1ccc(-n2cc(-c3ccccc3)c3c(=S)nc[nH]c32)cc1`, the inhibition is 5.15% (inactive).

For the compound `Cc1ncn2cc(-c3ccc(Cl)cc3Cl)[nH]c(=O)c12`, the inhibition is -3% (inactive).

`COc1ccccc1-n1c(-c2cc(-c3ccco3)[nH]n2)n[nH]c1=S`: the inhibition was 3.67% (inactive). As for `O=C(Nc1ccc(Cl)cc1)Nc1ccc(Oc2cccnc2)nc1`, the figure is 2.76% (inactive); as for `COc1cc(OC)cc(-c2nnc(SCC(=O)Nc3ccc(C(=O)O)cc3)s2)c1`, -1.66% (inactive); as for `O=C(Oc1ccc(-c2nc(-c3ccccn3)no2)cc1)c1ccccc1`, 83.2% (active). Take `CN(C)S(=O)(=O)c1cccc(C(=O)OCC(=O)N2CCCC2=O)c1`: the inhibition is -9.7% (inactive). `COc1ccc(C(=O)Nc2ccccc2C(=O)N/N=C/c2ccc(O)c(OC)c2)cc1`: the inhibition is 97.1% (active). In the case of `c1ccc2[nH]c(-c3nc4ccccc4[nH]3)nc2c1`, the inhibition was 76.6% (active). The same measure for `O=S(=O)(Nc1ncccn1)c1ccc(NS(=O)(=O)c2cccc(Cl)c2Cl)cc1`: 1.24% (inactive). The same measure for `COc1cc2ccccc2cc1C(=O)Nc1nc(C)c(C(C)=O)s1`: -6.84% (inactive).
